Only some compounds are listed: those with a hit (about 2.1% of all), similar ones and a draw of the others.
TDP-43 yeast inh = rescues yeast growth from TDP-43 toxicity | TDP-43 expressing yeast growth rescue, BacTiter-Glo, 24 h | Potency, µM (highest dose often 46.1 µM), for the others: top-dose growth rescue (activation), most hits filed as activators | 410,000 tested, 1.8% active | AID 652104; also: % of control where 0% means no effect; nearly all actives have a fitted effect of over 50% in size
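Yeast cells expressing TDP-43 under galactose induction are exposed to compounds for 24 hr at 30 deg C. BacTiter-Glo luminescence measures growth, so protective compounds score as activators.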
Abeta rescue = restores growth of yeast expressing A-beta42 peptide; yeast expressing A-beta42, growth rescue, OD600, 48 h; response scale: 0% DMSO, 100% iron-clioquinol control; Potency, µM (doses to about 46.1 µM), actives largely listed as activators; 410,000 tested, 0.063% active; AID 1347071; also: nearly all actives have a fitted effect of over 55% in size
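Yeast growth medium received pinned compounds, then yeast cells expressing toxic A-beta were added; plates incubated at 30 C for 48 hr. Growth read as absorbance at 600 nm, normalized to DMSO and equimolar FeCl3 plus clioquinol controls.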
aSyn yeast inh = alpha-synuclein toxicity inhibition in yeast | Yeast expressing alpha-synuclein, growth rescue, BacTiter-Glo, 24 h | Potency, µM (highest dose often 46.1 µM), for the others: at the highest dose growth rescue (activation), hits mostly activators | 370,000 tested, 0.14% active; also: % of control where 0% means no effect; nearly all actives have a fitted effect of over 65% in size
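Rescue of yeast growth: cells expressing toxic alpha-synuclein, induced in galactose at OD600 0.02, incubated with compound 24 h at 30 C. ATP luminescence quantified growth; inhibitors of toxicity appear as activators.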
PTAP TSG101 blk = blocks PTAP/TSG101 interaction to inhibit HIV-1 budding; 340,000 tested, under 10 active; Q99816; Fluorescence polarization, FITC-PTAP peptide / Tsg101 binding; AID 493005; Potency, µM (series often up to 115 µM), inactives show at the highest dose activity change, negative = inhibition, usual class: inhibitors; active = well fitted inhibition curve with a large enough effect in the main read-out, with a control signal flat, not every such curve was filed as active; inconclusive = small, poorly fitted or top-dose-only effect, or effect the other way, or a change in a side signal; inactive = no such curve, though single readings can be large or run the other way; also: % of control where 0% means no effect
Target sequence (Q99816 whole entry, looked up): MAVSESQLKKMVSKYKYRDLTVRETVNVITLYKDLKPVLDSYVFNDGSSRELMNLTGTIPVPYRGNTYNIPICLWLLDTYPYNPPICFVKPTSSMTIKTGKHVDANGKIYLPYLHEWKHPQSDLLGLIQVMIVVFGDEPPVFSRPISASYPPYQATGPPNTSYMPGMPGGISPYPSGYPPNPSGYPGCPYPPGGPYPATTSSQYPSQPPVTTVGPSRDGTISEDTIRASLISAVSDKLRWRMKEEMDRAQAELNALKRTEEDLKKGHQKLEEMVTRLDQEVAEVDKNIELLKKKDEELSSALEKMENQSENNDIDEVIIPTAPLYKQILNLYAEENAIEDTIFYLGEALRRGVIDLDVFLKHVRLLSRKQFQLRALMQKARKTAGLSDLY
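Fluorescence polarization binding of Tsg101 binding domain (10 uM final) to FITC-labeled PTAP peptide (50 nM final) in HEPES pH 7.5 buffer with NaCl, Tween 20, EDTA, TCEP. Compounds added before peptide; binding 20 min at RT.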
FUS suppressor = rescues growth of FUS-expressing yeast. S. cerevisiae FUS-expressing, growth rescue, OD600, 24 h. Potency, µM (titrated, usually from 76.6 µM), actives largely listed as activators. 390,000 tested, 0.24% active. AID 1347120;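 also: plate controls were DMSO vehicle for no effect and reference control for full effect; nearly all actives have a fitted effect of over 55% in size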
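S. cerevisiae expressing FUS from galactose induction served as the toxicity model. Growth after 24hr at 30C, read as absorbance at 600 nm, indicates suppression of toxicity; compounds dosed at several concentrations.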
An asterisk follows results filed as active; i = inactive; ? = inconclusive; · = no result shown. Unless noted, calls follow the shape of the dose curve; as a rule, active = well fitted curve in the direction sought with a large enough effect; inconclusive = small, poorly fitted or top-dose-only effect, or another doubt; inactive = no such curve, though single readings can be large; an effect the other way counts as inactive or inconclusive. Potency is read from the fitted curve at half-maximal effect.

SMILES	TDP-43 yeast inh	Abeta rescue	aSyn yeast inh	PTAP TSG101 blk	FUS suppressor
CCCC(=O)c1ccc(N2CCN(C(=O)c3ccccc3)CC2)c(F)c1	?	i	-6%	-2%	?
COc1ccc([C@H]2CC(=O)C=C(c3cccc(CO)c3)C2)cc1OC	18%	i	5%	0%	i
Cc1cc(/C=C/c2c(C)cnc3ccccc23)ccc1N(C)C	·	·	-36%	·	·
O=C1Nc2ccccc2C(=O)N(Cc2ccccc2)C1C(=O)NC1CC1 (centres undefined)	-4%	i	-5%	·	i
CCOc1cc(-c2nc3ccccc3s2)ccc1O	13µM*	i	3%	-3%	i
COc1ccc([C@H]2CC(=O)C=C(c3cccc(Br)c3)C2)cc1OC	35µM*	i	15%	-2%	?
CCOC(=O)CCCc1ccc(/C(C)=N/NC(=S)NC)cc1	27%	?	6%	1%	i
CCCc1nc(SCC(=O)Nc2nc3c(s2)CCCC3)c2ccccc2n1	1%	i	-9%	-2%	?
CCc1ccc(NC(=O)Cn2c(=O)oc3cc(S(=O)(=O)N4CCCCCC4)ccc32)cc1	22%	i	·	·	i
CCOc1ccc(CCN2C(=O)C(=O)N([C@@H](Cc3ccccc3)CN3CCC[C@H]3CN3C(=O)C(=O)NC[C@@H]3Cc3ccccc3)C[C@@H]2Cc2ccc(O)cc2)cc1	7%	i	0%	·	16µM*
Cc1cc(C)cc(NC(=S)NC(=O)C2CC2)c1	11µM*	i	-1%	-2%	i
O=c1[nH][nH]c2c1[C@H](c1ccccc1)O[C@H](C1CCCCC1)C2	35µM*	i	5%	·	?
COC(=O)c1ccc(CNC(=O)COC(=O)CCC(=O)c2ccc(F)cc2)cc1	2%	i	-2%	-2%	·
Cc1ccc(C2c3[nH]c4ccccc4c3CCN2C(=O)CCc2ccccc2)cc1 (centres undefined)	-6%	i	·	·	i
CC(C)Oc1ccc(CNC(=O)c2ccc3nc(SCc4ccc(F)cc4)n(C)c3c2)cc1	-2%	i	·	·	i
C[C@@H]1CN([C@H](C)CO)C(=O)c2cc(NC(=O)Nc3ccc(C(F)(F)F)cc3)ccc2O[C@H]1CN(C)S(=O)(=O)c1cccs1	15%	i	0%	-2%	10µM*
CCOc1ccc(NC(=O)c2nc(S(=O)(=O)Cc3ccccc3C)ncc2Cl)cc1	·	·	14%	·	·
Fc1ccc(CSc2nnc(-c3ccccn3)o2)cc1	13µM*	i	-2%	-1%	i
O=[N+]([O-])c1ccc(O/N=[N+](\[O-])N2CCCC2)c([N+](=O)[O-])c1	·	·	-45%	·	·
C/C(=N\NC(=O)c1cc(-c2cccs2)nc2ccccc12)c1ccccn1	22µM*	13µM*	14µM*	-3%	i
CCOC(=O)CC1(C)NC(=O)c2c(C)sc(C(=O)OCC)c2N1 (centres undefined)	6%	i	11%	0%	·
O=C(c1cccc([N+](=O)[O-])c1)N1CCN(c2cccc(Cl)c2)CC1	11%	i	10%	-8%	·
Cn1ncc2c(Nc3ccc4ccccc4c3)ncnc21	10µM*	i	-6%	-6%	i
CCOc1ccc(C2CC(=O)c3c([nH]c(C(=O)OCCOc4ccccc4)c3C)C2)cc1 (centres undefined)	-2%	i	·	·	i
CCN1C(=O)[C@H]2[C@@H](c3ccc(-c4ccc(OC)cc4)cc3)N3CCC[C@@]3(C(=O)OC)[C@H]2C1=O	?	i	7%	1%	28µM*
COc1ccc(OC)c(NC(=O)C(C)n2nc(C)c3c(C)n(-c4ccccc4)nc3c2=O)c1 (centres undefined)	18%	i	·	·	i
NC(=S)c1ccc(OCCCc2ccccc2)cc1	10µM*	i	8%	·	i
Cc1ccc(CN2CCN(C3CCN(S(=O)(=O)N(C)C)CC3)C(=O)C2=O)cc1	23%	i	·	·	i

Source: PubChem (National Center for Advancing Translational Sciences (NCATS))
